# Screening data as filed in PubChem.
# RecA splice inh: inhibitors of M. tuberculosis RecA intein splicing. P9WHJ3. cell-free RecA intein splicing, fluorescence. inhibition, % (concentration not given with the values). 0.75% of 290,000 active; in the data active means inhibition above about 30%
# CCHF vOTU inh: CCHFV vOTU protease inhibition | Pep-AMC fluorescence | inhibition, % at 11.5 µM | 0.55% of 370,000 active; in the data active means inhibition above about 30%
# DUSP3 inh: inhibitors of human VHR1 phosphatase (DUSP3); P51452; recombinant VHR phosphatase, pNPP absorbance; inhibition, % at 13.3 µM; 0.52% of 290,000 active; in the data active means inhibition above about 50%
# Target sequence (P51452 whole entry, looked up): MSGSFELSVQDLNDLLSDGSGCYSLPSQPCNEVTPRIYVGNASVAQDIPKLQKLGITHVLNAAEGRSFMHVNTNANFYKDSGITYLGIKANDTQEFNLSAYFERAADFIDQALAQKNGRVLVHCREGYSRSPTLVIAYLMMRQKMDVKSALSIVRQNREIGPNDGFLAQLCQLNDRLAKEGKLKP
# 3CLpro inhibitor: SARS-CoV 3CLpro protease inhibition | P0C6X7 | inhibition, % at 6 µM | recombinant SARS-CoV 3CLpro, quenched FRET peptide cleavage | 0.14% of 290,000 active; in the data active means inhibition above about 12%
# PriA SSB inh: blocks PriA binding to SSB C-terminal tail; AlphaScreen SSBct-PriA binding, biotinylated peptide; 0.6% of 430,000 active; inhibition, % at 33 µM; in the data active means inhibition mostly above about 37%, no sharp cut-off; inactive means mostly below about 20%
# A number is an active result; – = inactive; · = no result given; + = active, no number. This is a sample that favours compounds with a hit; in the whole collection about 1.7% have one here.
SMILES,RecA splice inh,CCHF vOTU inh,DUSP3 inh,3CLpro inhibitor,PriA SSB inh
O=C(O)c1ccc(Nc2ccc([N+](=O)[O-])c3nonc23)cc1,–,–,–,–,–
NNc1ncnc2c1cnn2-c1ccccc1,–,–,–,–,64
OCCN1CCN(CCCN2c3ccccc3Sc3ccc(C(F)(F)F)cc32)CC1,–,–,–,–,–
CCCCCCCCCCCCCCCCCC(=O)N/N=C/c1ccc(Sc2cccc3cccnc23)o1,·,·,·,·,+
O=C(Cn1c(SCC(=O)N2CCCc3ccccc32)nc2ccccc21)N1CCCC1,–,·,53,–,–
COc1ccc(S(=O)(=O)Nc2ccc3c(c2)N(C(=O)c2cccs2)CC3)cc1OC,·,·,·,·,–
CC(=O)c1ccc(Nc2cnn(C34CC5CC(CC(CC(=O)O)(C5)C3)C4)c(=O)c2Cl)cc1,–,–,–,–,–
O=C(NC1(C(=O)NC2CCCCC2)CCCCC1)c1ccc2c(c1)OCO2,–,–,52,–,–
COc1c(O)cc2c(c1O)C1OC(CO)C(O)C(O)C1OC2=O (centres undefined),·,–,·,·,–
C=CCCC(=O)N1CCCC(C(=O)c2cccc(OC)c2)C1 (centres undefined),–,–,57,–,–
CCCCn1c(N)c(N(CC)C(=O)c2ccccc2C)c(=O)[nH]c1=O,–,–,52,–,–
COc1cc(NC(=O)NCC(c2ccc3c(c2)CCN3C)N2CCOCC2)cc(OC)c1 (centres undefined),·,·,·,·,–
CCN1CCCc2cc(CCNC(=O)C(=O)Nc3cccc(NC(C)=O)c3)ccc21,·,·,·,·,54
C[C@H](Oc1ccccc1)C(=O)NCCn1ccnc1-c1ncccn1,·,·,·,·,93
Cc1cc(NC(=O)C2CC(c3ccc(F)cc3)=NO2)n(-c2ccccc2)n1 (centres undefined),–,–,50,–,–
CC(NC1=C(Cl)C(=O)c2ccccc2C1=O)C(=O)O (centres undefined),·,·,·,·,–
CCn1cc(CNC(=O)CSc2nc(-c3ccc(OC)c(OC)c3)cc(C(F)(F)F)n2)c(C)n1,–,–,51.3,–,–
COC(=O)C1=C(C)N(Cc2ccc(C(F)(F)F)cc2)C(=NCc2cccc(C(F)(F)F)c2)NC1c1ccccc1C(F)(F)F (centres undefined),·,–,·,·,·
O=c1c(NCc2ccc(Cl)cc2)nccn1-c1cccc(C(F)(F)F)c1,·,·,·,·,54.0
Cc1nc2ccccc2c2c1C(=O)N(c1ccc(C(=O)O)cc1)C2=O,·,–,–,–,–
O=C(NCCn1nc(-c2cccnc2)ccc1=O)c1ccco1,·,·,·,·,–
CCc1ccc(N(CC(=O)NCc2ccc3c(c2)OCO3)C(=O)c2csnn2)cc1,·,–,53,–,–
CC1=CC(=O)C(C(C)C)=CC1=NS(=O)(=O)c1ccccc1,·,·,·,·,–
Cc1ccc(C)c(Nc2c([N+](=O)[O-])cc(C(=O)N3CC(=O)Nc4ccccc43)cc2[N+](=O)[O-])c1,–,–,–,–,52.7
Cc1ccc(S(=O)(=O)Cc2ccc(C(=O)N3CCc4ccccc4C3)o2)cc1,–,–,54,–,–
SMILES,RecA splice inh,CCHF vOTU inh,DUSP3 inh,3CLpro inhibitor,PriA SSB inh
Cn1c(=O)oc2cc(S(=O)(=O)NCCc3ccccc3)ccc21,–,–,57.4,–,–
Nc1ccc2c(c1)Nc1ccccc1CC2,–,–,–,–,58
O=S(=O)(NCC#CCN1CCc2ccccc2C1)c1ccc(Br)s1,·,·,·,·,–
NCc1nc(-c2ccccn2)n[nH]1,·,·,·,·,116
O=C(c1csc(Nc2ccccc2)n1)N1CCN(c2ccccc2F)CC1,·,·,·,·,26
O=C(O)c1cc(Nc2nc(-c3ccccc3)c3cc(Br)ccc3n2)ccc1O,·,·,·,·,–
CC(=O)Nc1cccc(NS(=O)(=O)Cc2noc3ccccc23)c1,·,·,·,·,–
COC(=O)c1sccc1S(=O)(=O)NCCCn1ccc2cccnc21,·,·,·,·,–
OC(c1ccc(Cl)c(F)c1)c1ncc(-c2ccccc2C(F)(F)F)[nH]1 (centres undefined),·,–,·,·,·
Cc1ccc(-c2ccc(=O)n(CCCC(=O)Nc3cccc(C)c3C)n2)cc1,·,·,·,·,–
CCOc1ccc(-n2nnnc2CNS(=O)(=O)c2cccc(C(F)(F)F)c2)cc1,·,·,·,·,–
CC(C)Cn1c(C=O)nc2ccccc21,·,·,·,·,–
Cc1cc2cc(CNC(=O)c3cccc(C(F)(F)F)c3)ccc2n1C,·,·,·,·,–
OCCN(Cc1nc(-c2ccc3c(c2)OCO3)no1)Cc1cccs1,–,–,58,–,–
COCCCNC(=S)N(CCO)Cc1cc2cc3c(cc2[nH]c1=O)OCO3,–,–,52,–,–
Cn1nc([N+](=O)[O-])nc1Sc1nnc(-c2ccccc2)o1,32,–,–,–,–
Cc1ccc(Cl)cc1N1CCN(C(=O)C2CCCN(S(=O)(=O)c3cnc[nH]3)C2)CC1 (centres undefined),–,–,–,–,–
COC(=O)[C@]12C[C@H](CC(=O)NCC3CCCCC3)C(=O)N(CCc3ccc(OC)c(OC)c3)C1=C[C@H](C1CCCC1)O[C@@H]2C,·,–,·,·,·
O=C(c1c(F)cccc1Cl)N1CCC(Cn2c(C(F)(F)F)nc3ccccc32)CC1,·,·,·,·,–
C1CN2CN3CCN(CN1C3)C2,·,·,·,·,80
CC(=O)N1CCN=C1SCc1ccc(Br)cc1,–,–,53.3,–,–
Cc1ccc2cc(C3C(C#N)=C(N)Oc4c3ccc3cccnc43)c(=O)[nH]c2c1 (centres undefined),–,·,–,–,79
CC(C)c1ccc(NC2CCCN(C(=O)CCN3CCOCC3)C2)cc1 (centres undefined),–,–,51,–,–
Cc1ccsc1C(=O)NN=C1CCCCCC1,–,–,53,–,–
C[C@@H](Cc1ccoc1)NC(=O)CSC1CCCC1,·,·,·,·,–
SMILES,RecA splice inh,CCHF vOTU inh,DUSP3 inh,3CLpro inhibitor,PriA SSB inh
O=C(Oc1cccc2cccnc12)c1ccco1,·,–,–,–,–
CCCN1C(=O)C(C)(C)COc2ccc(NS(=O)(=O)c3ccc(OC)cc3C)cc21,·,·,·,·,–
CC(=O)c1cccc(NC(=O)Cc2cc(=O)[nH]c(SCc3ccccc3)n2)c1,·,·,·,·,–
CCCCCCCCN1C(=O)[C@@H](CC(=O)N2CCCC2)C[C@@]2(C(=O)OC)C1=C[C@H](C1CCCC1)O[C@@H]2C,·,–,·,·,·
CCOC(=O)CSc1ccc2nnc(-c3ccccn3)n2n1,·,·,·,·,90
Oc1c(Cl)cc(Cl)cc1Sc1cc(Cl)cc(Cl)c1O,73,·,–,–,·
CCC(=O)c1ccc(OC(=O)c2cccs2)cc1,32,–,·,–,–
COc1ccc(OC)c(N(CC(=O)NC2CC3CCC2C3)S(=O)(=O)c2ccccc2)c1 (centres undefined),–,–,59.1,–,–
Cc1ccc2nc(N(CCCN(C)C)C(=O)c3cc(-c4cccs4)nc4ccccc34)sc2c1,–,–,–,–,44.0
Cc1ccc(CCC(=O)Nc2ccc(Cl)c([N+](=O)[O-])c2)o1,·,·,·,·,48
COCC(=O)Nc1ccc(Nc2ccc(C)nn2)cc1,·,·,·,·,–
O=C(CCn1cnc(-c2ccccc2)c1-c1ccccc1)N/N=C\c1ccco1,·,·,·,·,48
CCC(=O)Nc1ccc(SCC(=O)NCc2ccccc2)nn1,·,·,·,·,–
O=C1CC(c2ccccc2)=NN1c1nc(-c2ccccc2)cs1,–,–,–,–,–
